Assay outcomes (PubChem BioAssay)
SARS PLpro yeast – inhibitors of SARS-CoV papain-like protease in yeast. S. cerevisiae expressing SARS-CoV PLpro, growth rescue. Potency, µM (highest dose often 32.9 µM), without a hit: top-dose activity, positive = growth rescue, actives largely listed as activators. 0.19% of 330,000 active; calls by dose curve; also: potency is read from the fitted curve at half-maximal effect; 0% is about no effect; nearly all actives have a fitted effect of over 55% in size
AmpC no deterg – inhibitors of E. coli AmpC beta-lactamase without detergent; AID 485341; Potency, µM (top dose mostly 57.1 µM), for inactives: at the top dose activity change, negative = inhibition, usual class: inhibitors; P00811; 0.52% of 330,000 active; AmpC nitrocefin hydrolysis, absorbance 480 nm, 0.0001% Triton;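 also: potency is read from the fitted curve at half-maximal effect; plate controls were no compound for no effect and no enzyme for full effect; nearly all actives have a fitted effect of over 20% in size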
Target sequence (P00811 whole entry, looked up): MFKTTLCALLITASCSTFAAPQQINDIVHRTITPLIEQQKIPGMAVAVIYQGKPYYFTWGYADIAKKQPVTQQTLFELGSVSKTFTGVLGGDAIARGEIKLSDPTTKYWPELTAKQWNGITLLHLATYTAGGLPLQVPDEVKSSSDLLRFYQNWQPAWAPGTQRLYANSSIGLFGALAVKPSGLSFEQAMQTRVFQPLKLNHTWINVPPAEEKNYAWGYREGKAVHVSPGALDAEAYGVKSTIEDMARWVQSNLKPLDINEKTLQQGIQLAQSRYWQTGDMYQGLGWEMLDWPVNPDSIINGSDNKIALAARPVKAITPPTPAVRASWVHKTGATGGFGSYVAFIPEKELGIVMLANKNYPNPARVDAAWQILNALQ
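AmpC (5.3 nM in the dispensed reagent) in 20 mM phosphate pH 7.0 with 0.01% (detergent screen) or 0.0001% Triton X-100 was preincubated with compounds for 15 min at room temperature. Nitrocefin was then added from an 800 uM solution, and hydrolysis was followed at 480 nm.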
AMA1 RON2 block – inhibitors of Plasmodium falciparum AMA1-RON2 interaction | AlphaScreen AMA1-biotinylated RON2 peptide binding | Potency, µM (top dose mostly 58.2 µM), inactives show at the highest dose activity change, negative = inhibition, hits mostly inhibitors | 0.2% of 360,000 active;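 also: potency is read from the fitted curve at half-maximal effect; 0% = vehicle wells and -100% = peptide control; nearly all actives have a fitted effect of over 45% in size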
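AMA1 (3D7) with his tag at 25 nM final met compounds first, then biotinylated RON2 peptide at 25 nM; detection used donor plus acceptor beads, 10 µg/mL apiece, read by AlphaScreen after 30 min at room temperature.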
Shiga inhibitor – inhibitors of Shiga toxin in Vero cells; Vero cells, Shiga toxin protein synthesis inhibition reporter; 9.2% of 290,000 active; AID 2315; inhibition, % at 38.7 µM; in the data active = inhibition mostly above about 28%, no sharp cut-off; inactive = mostly below about 43%; also: 0% is about no effect
Cycloheximide cs – counter-screen for Shiga toxin inhibitors: cycloheximide protein synthesis inhibition | AID 2314 | cell reporter, cycloheximide protein synthesis inhibition counterscreen | max response, % | 12% of 300,000 active; in the data active = max response mostly above about 13%, no sharp cut-off; inactive = mostly below about 14%; also: read at 38.3 µM for the half of the compounds with a filed dose; 0% is about no effect
AmpC inh detg – blocks E. coli AmpC beta-lactamase in detergent assay | P00811 | AmpC hydrolysis of nitrocefin, absorbance 480 nm, 0.01% Triton | Potency, µM (titrated, usually from 114 µM), for the others: at the top dose activity change, negative = inhibition, actives largely listed as inhibitors | 0.041% of 370,000 active | AID 485294;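 also: potency is read from the fitted curve at half-maximal effect; 0% = no-compound wells and -100% = no-enzyme wells; nearly all actives have a fitted effect of over 25% in size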
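AmpC (5.3 nM in the dispensed reagent) in 20 mM phosphate pH 7.0 with 0.01% (detergent screen) or 0.0001% Triton X-100 was preincubated with compounds for 15 min at room temperature. Nitrocefin was then added from an 800 uM solution, and hydrolysis was followed at 480 nm.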
Starred values were filed as active, the others as inactive; ? = inconclusive; / = not tested or not shown; [ ] = another dose, or the depositor's remark. Shown is part of a subset that was picked to be rich in hits. Unless noted, calls follow the shape of the dose curve; as a rule, active = well fitted curve in the direction sought with a large enough effect; inconclusive = small, poorly fitted or top-dose-only effect, or another doubt; inactive = no such curve, though single readings can be large; an effect the other way counts as inactive or inconclusive.

SMILES	SARS PLpro yeast	AmpC no deterg	AMA1 RON2 block	Shiga inhibitor	Cycloheximide cs	AmpC inh detg
CC1CCC(N2CCN(S(=O)(=O)Cc3ccccc3)CC2)CC1 (centres undefined)	1.4%	-18.4%	-10.8%	-3.7	-2.0	?
CNC(=S)N/N=C/c1ccc2c(c1)OCCO2	2.1%	-22.4%	100.8%	72.7*	36.4*	-19.7%
O=C(NCCOC(=O)c1ccc(C(=O)OCCNC(=O)c2cccnc2)s1)c1cccnc1	0.7%	-1.0%	3.1%	23.7	-1.7	-6.5%
O=C(C=Cc1ccccc1)c1c[nH]c2ccccc2c1=O	/	/	16.0%	/	/	/
COc1ccc(NC(=S)N/C(=N/CS(=O)(=O)c2ccccc2)c2ccccc2)cc1	-19.8%	-15.5%	-5.8%	69.7*	35.2*	1.0%
Cc1ccc(C(=O)NC2CCCCC2)cc1	-2.6%	-10.1%	-9.3%	28.7	30.7*	?
O=C1c2ccccc2C(=O)N1Nc1ccc([N+](=O)[O-])cc1[N+](=O)[O-]	0.6%	-5.7%	-8.0%	/	-1.0	-12.3%
O=C(CCCSc1nc2ccccc2s1)NCc1ccc2c(c1)OCO2	8.8%	-9.9%	1.0%[11.6 µM]	-19.1	17.0*	-1.8%
Cc1ccnc(NC(=O)CSc2nnc3c(n2)[nH]c2ccccc23)c1	0.1%	-19.5%	/	46.6*	33.2*	-0.6%
O=C(NC(=S)NCC1CCCO1)c1ccccc1Br (centres undefined)	7.8%	-15.1%	2.5%[11.6 µM]	8.7	15.5	?
CCSc1nnc(NC(=O)c2ccc(C)o2)s1	-12.1%	-11.4%	-6.5%	33.4*	26.7*	0.0%
Cc1ccc(/C=C(\C#N)C(=O)Nc2cccc(Cl)c2)o1	/	/	/	/	/	-4.7%
